Sampled rows, rich in hits. Any-hit rate of the full collection: about 4.3%.
HSF1 activator = increases HSF-1 driven luciferase reporter signal; activation, % at 9 µM; hit rate 1.7% among 300,000; NIH3T3-HGL HSF-1 luciferase reporter, MG132, 8 h; 100% = twice DMSO control signal;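 active means mean replicate activation of at least 50% with a set share of replicates each reaching 50%; inconclusive means only one of those two conditions met; inactive means mean below 50% and too few replicates reaching it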;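 further: 0% = median of the neutral control wells and 100% = twice that signal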
Wnt act = activates Wnt/beta-catenin signaling in a reporter cell assay; activator, plate reader; activation, % at 9.35 µM; hit rate 1.2% among 300,000; AID 743398; in the data active means activation above about 30%, passing the limit was not always enough; inconclusive means no clear call, values can overlap the other calls;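 further: 0% = neutral control wells and 100% = positive control wells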
MITF TRPM1 HTS = increases MITF-driven TRPM1 promoter luciferase signal | hit rate 0.75% among 300,000 | activation, % at 12.5 µM | SK-MEL-5 TRPM1-promoter luciferase, 24 h; % of positive control, neutral wells = 0;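 active means mean activation of at least 80% with every replicate also reaching 80%; inconclusive means mean reaches 80% but some replicate falls short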;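 further: 0% = neutral control wells and 100% = parthenolide positive control wells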
HSF1 inhib = HSF1 inhibition; NIH3T3-HGL HSE-luciferase, MG132-induced, luminescence 8 h; hits give low values; activity change, negative = inhibition, % at 7.5 µM (by protocol); hit rate 0.77% among 300,000;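 active means more than half of replicate wells show activity change below -50%, luminescence cut by over half; inconclusive means some wells, but at most half, below -50%; inactive means no replicate well below -50%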;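 further: luciferase reports HSF-1 transcriptional activity via heat shock element; 0% = median of DMSO wells and -100% = zero luminescence signal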
esBAF inh = inhibitors of esBAF chromatin remodeling in mouse ES cells. reporter increase, % at 12.5 µM. AID 602393. Bmi1-luciferase knock-in reporter, 24 h; 100% = twice the neutral-well signal. hit rate 2% among 350,000; in the data active means activation above about 40%; inconclusive means no clear call, values can overlap the other calls;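 further: 0% = median of the plate's neutral control wells and 100% = double that signal; a rise in the Bmi1 reporter signal indicates esBAF inhibition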
SMARCA2 act = SMARCA2 function activation, primary screen; MG213 cells, MMTV-luciferase reporter, dexamethasone, overnight; activation, % at 9.1 µM; hit rate 1% among 370,000; AID 652017; in the data active means activation above about 7.8%;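 further: 0% = vehicle wells and 100% = reference activator wells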
* = called active by the depositor; ? = inconclusive; · = not tested or not shown.

SMILES	HSF1 activator	Wnt act	MITF TRPM1 HTS	HSF1 inhib	esBAF inh	SMARCA2 act
Cc1cc(C(=O)COC(=O)Cc2n[nH]c(=O)c3ccccc23)c(C)n1-c1ccc2c(c1)OCCO2	-58	1	-9	-57*	·	-6
COc1ccc(-c2csc(N3C(=O)CNC3=S)n2)cc1	29	21	0	8	·	4
Cc1ccc(NC(=O)N2CCc3ccccc32)cc1C	51*	-1	37	15	·	7
O=C(/C=C\c1ccco1)Oc1cccc2cccnc12	-9	40*	-12	-4	·	0
COC1(OC)C(/C=C/c2ccc(Cl)cc2)C(C#N)(C#N)C1(OC)OC (stereo unspecified)	99*	·	-13	80	27	-2
CCOC(=O)c1ccc(NC(=O)C2CCN(S(=O)(=O)CC)CC2)cc1	-2	0	8	-5	-3	3
COc1ccc(-n2cc([N+](=O)[O-])c(=O)c3ccc(Cl)cc32)cc1	-75	-2	·	-66*	-7	-1
O=C(NC1CCCCC1)N[C@@H]1CC[C@@H](CCNS(=O)(=O)c2ccc(Cl)cc2)O[C@H]1CO	·	·	·	·	3	·
CC1CCc2c(sc(NC(=O)c3noc4c3CCCC4)c2C(N)=O)C1 (stereo unspecified)	·	29	141*	·	·	-2
CC(=O)N[C@@H](Cc1c[nH]c2ccccc12)C(=O)NCc1ccccc1	65*	0	-4	15	-8	3
C[C@H]1CCCCO[C@H](CN(C)Cc2ccc3c(c2)OCO3)[C@@H](C)CN([C@@H](C)CO)C(=O)c2cc(NS(=O)(=O)c3ccc(Cl)cc3)ccc2O1	·	·	·	·	1	·
CC(Oc1ccc(Cl)cc1Cl)C(=O)OCn1nnc2ccccc2c1=O (stereo unspecified)	-4	0	-9	-7	-4	-5
O=C(Nc1ccccc1)c1cc(C2CCCCN2S(=O)(=O)c2ccccc2)on1 (stereo unspecified)	·	18	·	·	52*	-2
COCC#Cc1ccc2c(c1)O[C@H](CN(C)C(=O)C1CCC1)[C@H](C)CN([C@@H](C)CO)S2(=O)=O	·	·	·	·	5	·
CNC[C@@H]1OCCCC[C@@H](C)Oc2ccc(NC(=O)c3ccncc3)cc2C(=O)N([C@H](C)CO)C[C@@H]1C	·	·	·	·	-12	·
CC(/C=C/c1ccco1)=N/NC(=O)c1ccccc1Cl	?	0	·	27	10	-1
Cc1noc(C)c1S(=O)(=O)Nc1ccc2c(c1)C(=O)N([C@@H](C)CO)C[C@@H](C)[C@H](CN(C)Cc1ccncc1)OCCCC[C@H](C)O2	·	·	·	·	-3	·
Cc1cc(NC(=O)CSc2nc3sc4c(c3c(=O)n2C)CCCC4)no1	1	-3	-8	4	1	-1
COc1cccc(C(=O)Nc2cc3c(cc2Cl)OCCCO3)c1	54*	38*	75	18	·	4
COCC(=O)Nc1ccc2c(c1)OC[C@H](C)N(C(=O)C1CCCC1)C[C@@H](C)[C@@H](OC)CN(C)C2=O	·	·	·	·	-1	·
Cc1noc(C)c1NC(=O)N(C)C[C@@H]1OCCCC[C@@H](C)Oc2ccc(NC(=O)C3CCCCC3)cc2C(=O)N([C@@H](C)CO)C[C@@H]1C	·	·	·	·	-3	·
CCn1c(C)nc2cc(C(=O)N/N=C/c3cccc(O)c3O)ccc21	2	41*	0	7	·	1
CC(=O)/C(=N/Nc1ccc(Br)cc1)N1CCCc2ccccc21	57*	4	·	22	·	-8
CCN(CC)c1ccc(C(=O)NNC(=O)c2cccn2C)cc1	55*	25	?	18	18	5
C[C@@H]1CN([C@H](C)CO)C(=O)c2cc(NC(=O)CCN3CCOCC3)ccc2O[C@@H]1CN(C)Cc1ccc2c(c1)OCO2	·	·	·	·	0	·
SMILES	HSF1 activator	Wnt act	MITF TRPM1 HTS	HSF1 inhib	esBAF inh	SMARCA2 act
O=C1CCCN1CCC(=O)N1CCCC(CO)(Cc2ccccc2)C1 (stereo unspecified)	32	32*	49	20	63*	5
O=C(Nc1ccc(F)c(F)c1)c1ccc(-n2cncn2)c([N+](=O)[O-])c1	·	-2	-10	·	4	-2
CCCCCn1c(CN2CCN(C(=O)c3ccco3)CC2)nc2c1c(=O)n(C)c(=O)n2C	-14	61*	·	-4	7	-1
C[C@@H]1CN([C@H](C)CO)C(=O)c2cccc(NS(=O)(=O)c3ccc(Cl)cc3)c2O[C@H]1CN(C)C(=O)Nc1ccccc1	·	·	·	·	-4	·
COc1ccc(C2=NOC(C)(c3sc(-c4ccc(Cl)cc4)nc3C)C2)cc1 (stereo unspecified)	-23	-2	·	-12	·	5
O=C(/C=C/c1ccc(OC(F)F)cc1)Nc1cccc(S(=O)(=O)NC2=NCCCCC2)c1	19	8	11	12	54*	0
COc1cc(CNc2nc3c(C)cc(C)cc3s2)ccc1O	-11	-3	-1	-16	3	0
N#CC1CC(c2ccccc2)=NN1c1ccccc1[N+](=O)[O-] (stereo unspecified)	48	10	14	22	52*	6
NC(=O)c1ccccc1OCC(=O)Nc1ccc(Cl)c(Cl)c1	91*	40*	64	50	·	3
COc1ccc(/C(C)=N/NC(=O)c2ccncc2)cc1	-3	2	5	-4	0	0
O=C1c2ccccc2CN1CCSC(=S)N1CCOCC1	38	41*	54	10	·	3
CO[C@@H](CN(C)S(=O)(=O)c1cccc(Cl)c1)[C@H](C)CN([C@@H](C)CO)S(=O)(=O)c1cccc(Cl)c1	·	·	·	·	1	·
CCN(CC)c1ccc(NC(=O)C2CC3CCC2C3)cc1 (stereo unspecified)	0	·	58	9	48*	4
O=C(Nc1cccs1)Nc1ccc(F)cc1F	98*	11	10	47	·	7
O=C(/C=C/c1ccccc1)c1cc(Br)ccc(=O)c1O	91*	·	-50	72	-6	-8
Cc1ccc(C(=O)Nc2ccc(N3CCN(S(C)(=O)=O)CC3)cc2)cc1	18	-2	15	9	6	-1
Cc1ccc(-n2nc3ccc(NC(=O)/C=C/c4ccco4)cc3n2)cc1	15	58*	9	8	·	-2
CSc1ccccc1COC(=O)Nc1ccccc1C	30	-1	6	7	6	3
COCCNC(=O)C[C@@H]1C[C@@H]2c3cc(NC(=O)CN(C)C)ccc3O[C@@H]2[C@@H](CO)O1	·	·	·	·	-5	·
C[C@H](CO)N1C[C@H](C)[C@H](CN(C)S(=O)(=O)c2ccc(F)cc2)Oc2ccc(NC(=O)NC3CCCCC3)cc2CC1=O	·	·	·	·	6	·
Cc1n[nH]c(C)c1CCOc1ccc(C(C)C)cc1	100*	18	·	47	5	-2
O=C(C[C@@H]1CC[C@H](NC(=O)c2cccnc2)[C@H](CO)O1)NCCN1CCCCC1	·	·	·	·	-1	·
COc1ccc(CN(C)C[C@H]2OCCCC[C@H](C)Oc3ccc(NC(=O)Nc4c(C)noc4C)cc3C(=O)N([C@H](C)CO)C[C@@H]2C)cc1	·	·	·	·	0	·
CNC[C@H]1Oc2ncc(C#CC3CCCC3)cc2C(=O)N([C@@H](C)CO)C[C@H]1C	·	·	·	·	-6	·
O=C(Nc1ccccc1F)N[C@@H]1CC[C@H](CC(=O)N2CCCCC2)O[C@@H]1CO	·	·	·	·	-6	·
Cc1ccc(OCc2nc(-c3ccccn3)no2)cc1	63*	12	48	41	2	4

High-throughput results as filed in PubChem BioAssay.
